How the values were obtained:
Details in all cases: concentration: 1 μM, replicates: in singlicate; n = 1
NEK11 = tested on: NEK11
NEK1 = tested on: NEK1
NEK2 = tested on: NEK2
NEK3 = tested on: NEK3
NEK4 = tested on: NEK4
NEK5 = tested on: NEK5
NEK6 = tested on: NEK6
NEK7 = tested on: NEK7
NEK9 = tested on: NEK9
NIK = tested on: T1, NIK
T1 construct: gene MAP3K14
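Note: KINOMEscan kinase panel screen.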

Structure (SMILES) | %Inh (NEK11) | %Inh (NEK1) | %Inh (NEK2) | %Inh (NEK3) | %Inh (NEK4) | %Inh (NEK5) | %Inh (NEK6) | %Inh (NEK7) | %Inh (NEK9) | %Inh (NIK)
COC(=O)Nc1nc2cc(Oc3ccc(NC(=O)Nc4cccc(SC)c4)cc3)ccc2[nH]1.Cl [GW697999] | 22% | 0% | 0% | 4% | 4% | 11% | 0% | 0% | 3% | 0%
Cc1ccc(O)cc1Nc1ccnc2ccc(C(C)(C)C)cc12 [GW856805] | 23% | 21% | 9% | 39% | 1% | 17% | 20% | 25% | 10% | 31%
CC(C)c1nc(-c2cccc(NS(=O)(=O)c3c(F)cccc3F)c2)c(-c2ccnc(Nc3ccc(N4CCOCC4)nc3)n2)s1.Cl [GSK1723980] | 97.8% | 0% | 48% | 0% | 6% | 0% | 55% | 76% | 88% | 95.4%
O=C1NC(=O)C(c2ccccc2Cl)=C1Nc1cccc(Cl)c1 [SB-342409] | 0% | 5% | 10% | 56% | 11% | 7% | 1% | 16% | 20% | 0%
COC(=O)Nc1nc2ccc(Oc3ccc(CC(=O)Nc4cc(C(F)(F)F)ccc4F)cc3)cc2[nH]1 [GW680903] | 0% | 0% | 0% | 6% | 14% | 13% | 0% | 0% | 45% | 25%
COc1ccc(NC(=O)c2ccoc2)cc1-c1ccc(C(=O)NCC2CC2)cc1 [GW810437] | 0% | 0% | 0% | 37% | 0% | 0% | 0% | 0% | 7% | 40%
COc1cccc(C2=C(Nc3cccc(O)c3)C(=O)NC2=O)c1 [SB-390771] | 0% | 0% | 0% | 19% | 2% | 2% | 0% | 7% | 15% | 7%
O=C(Nc1n[nH]c2nc(-c3ccccc3O)ccc12)C1CC1 [SB-711880] | 0% | 0% | 0% | 18% | 0% | 0% | 0% | 3% | 6% | 18%
Cl.O=C(Nc1ccc(Oc2ccc3[nH]c(NC(=O)c4ccco4)nc3c2)cc1)Nc1cc(C(F)(F)F)ccc1F [GW683134] | 0% | 0% | 2% | 0% | 0% | 0% | 0% | 0% | 79% | 13%
CN(c1ccc(NC(=O)Nc2cccc(Cl)c2)cc1)c1ccnc(N)n1.Cl [GW830707] | 28% | 0% | 16% | 0% | 0% | 7% | 14% | 0% | 3% | 9%
CN(C)CCOc1ccc(-c2cc(-c3ccc(Cl)c(O)c3)c(-c3ccncc3)[nH]2)cc1.Cl.Cl [SB-684387] | 38% | 9% | 14% | 2% | 0% | 22% | 0% | 0% | 17% | 0%
CSc1ccc(NC2=C(c3ccc(Cl)cc3)C(=O)NC2=O)cc1 [SB-317658] | 28% | 4% | 0% | 0% | 0% | 29% | 33% | 0% | 1% | 21%
Cc1cccc(Nc2nc(NCCN)ncc2C(N)=O)c1 [GSK1292139] | 3% | 0% | 0% | 31% | 29% | 47% | 0% | 0% | 18% | 0%
COc1cccc2c(-c3ccncc3)c(-c3ccc(F)cc3)nn12 [GW468513] | 0% | 0% | 0% | 0% | 4% | 7% | 0% | 0% | 0% | 0%
Cc1ccc(-c2ccc3occ(-c4ccc(S(C)=O)cc4)c3c2)nn1 (stereo not drawn) | 0% | 0% | 0% | 30% | 0% | 0% | 0% | 0% | 0% | 0%
CN(C)c1ncnc2nc[nH]c12 [SKF-31736] | 0% | 0% | 0% | 41% | 0% | 12% | 0% | 0% | 0% | 51%
O=C(Nc1n[nH]c2cc(-c3cccs3)ccc12)C1CC1 [SB-731284] | 18% | 0% | 0% | 20% | 39% | 0% | 0% | 0% | 0% | 14%

Structure (SMILES) | %Inh (NEK11) | %Inh (NEK1) | %Inh (NEK2) | %Inh (NEK3) | %Inh (NEK4) | %Inh (NEK5) | %Inh (NEK6) | %Inh (NEK7) | %Inh (NEK9) | %Inh (NIK)
CS(=O)(=O)c1cccc(CNc2nc(Nc3ccc4c(c3)CCC(=O)N4)ncc2C(F)(F)F)c1 | 0% | 0% | 0% | 37% | 0% | 28% | 6% | 0% | 0% | 0%
Cc1ccc(C)c(NC(=O)Nc2ccc(C)c(-c3ccc(C(=O)Nc4ccncc4)cc3)c2)c1 [GSK1398473] | 0% | 0% | 1% | 5% | 0% | 8% | 1% | 0% | 7% | 4%
Cn1cc(-c2ccc3c(c2)CCN3C(=O)Cc2cc(F)cc(C(F)(F)F)c2)c2c(N)ncnc21 [GSK2635225] | 8% | 9% | 18% | 0% | 13% | 0% | 6% | 0% | 25% | 15%
NCCC(NC(=O)c1cc(Br)c(-c2ccnc3[nH]ccc23)s1)c1ccccc1.O=C(O)C(F)(F)F.O=C(O)C(F)(F)F (stereo not drawn) [GSK1307810] | 30% | 71% | 19% | 0% | 0% | 96.3% | 3% | 0% | 4% | 49%
Cn1cc(-c2cnc(N)c3c(-c4ccc5c(c4)CCN5C(=O)Cc4ccccc4)csc23)cn1 [GSK2593074] | 47% | 0% | 28% | 1% | 0% | 5% | 0% | 0% | 0% | 0%
CC(C)c1nc(-c2ccc(F)c(NS(=O)(=O)c3c(F)cccc3F)c2)c(-c2ccnc(Nc3ccc(N4CCOCC4)nc3)n2)s1 [GSK1804250] | 97.6% | 16% | 31% | 3% | 10% | 1% | 7% | 8% | 85% | 9%
Nc1ncc(-c2ccc3nccc(-c4ccncc4)c3c2)cc1S(=O)(=O)N1CCCCC1 [GSK1693850] | 0% | 2% | 8% | 4% | 0% | 18% | 0% | 0% | 15% | 11%
Cc1nn2c(=O)cc(N3CCO[C@H](C)C3)nc2n1Cc1cccc(Cl)c1Cl [GSK2373693] | 0% | 0% | 18% | 0% | 0% | 75% | 0% | 0% | 0% | 21%
CCn1c(-c2nonc2N)nc2c(-c3ccccc3)ncc(OCCCN)c21.O=C(O)C(F)(F)F.O=C(O)C(F)(F)F [GSK260205] | 1% | 0% | 1% | 7% | 21% | 1% | 0% | 0% | 0% | 30%
CCOc1nccc(-c2c(-c3ccc(F)cc3)ncn2C2CCNCC2)n1 [SB-249175] | 50% | 9% | 0% | 13% | 0% | 31% | 4% | 10% | 7% | 5%
COc1cc(Nc2nccc(N3CCC(NC(=O)Nc4ccc5c(c4)OCO5)C3)n2)cc(OC)c1OC (stereo not drawn) [GSK1379766] | 0% | 46% | 20% | 45% | 26% | 100% | 18% | 29% | 21% | 20%
CCNc1nccc(-c2c(-c3ccc(F)cc3)ncn2C2CCN(C)CC2)n1 | 0% | 1% | 0% | 0% | 0% | 5% | 0% | 1% | 0% | 0%
Cc1cccc(Nc2nc(N[C@H]3CCCC[C@H]3N)ncc2C(N)=O)c1.Cl [GSK986310] | 0% | 2% | 15% | 19% | 24% | 13% | 10% | 8% | 25% | 23%
COC(=O)Nc1nc2ccc(Oc3ccc(NC(=O)Nc4cc(C(F)(F)F)ccc4F)cc3)cc2[nH]1.Cl [GW654607] | 0% | 0% | 0% | 0% | 0% | 13% | 0% | 19% | 57% | 60%
CNc1nccc(-c2ccc3c(N)n[nH]c3c2)n1 [GSK2206003] | 0% | 4% | 2% | 2% | 0% | 14% | 0% | 0% | 9% | 33%
CCNC(=O)/C=C/c1n[nH]c2cc(Sc3ccccc3C(=O)NC)ccc12 | 0% | 0% | 0% | 26% | 0% | 5% | 38% | 0% | 0% | 0%

Reference: publication PMC5540273 (PLoS ONE, 2017)
